In PubChem BioAssay (EPA / NIEHS):
Active and inactive are the calls of the source. How the source made its calls: active means hit-call score of the fitted dose curve at least 0.9, where 1 is the maximum; inactive means score below 0.9.

Assay: ATG_Oct_MLP_CIS: Attagene CIS-FACTORIAL HepG2 Assay for human Octamer-Binding Transcription Factor (Oct) (AID 2282993)
Settings: HepG2 Attagene cis-factorial Oct reporter, mRNA; actives raise or lower the signal
Experimental: ATG_CIS is a cell-based, multiplexed-readout assay that uses HepG2, a human liver cell line, with measurements taken at 24 hours after chemical dosing in a 24-well plate.ATG_Oct_MLP_CIS is one of 52 assay component(s) measured or calculated from the ATG_CIS assay. It is designed to make measurements of mRNA induction, a form of inducible reporter, as detected with fluorescence intensity signals by Reverse transcription polymerase chain reaction (RT-PCR) and Capillary electrophoresis technology.Data from the assay component ATG_Oct_MLP_CIS was analyzed into 1 assay endpoint. This assay endpoint, ATG_Oct_MLP_CIS, was analyzed with bidirectional fitting relative to DMSO as the negative control and baseline of activity. Using a type of inducible reporter, measures of mRNA for gain or loss-of-signal activity can be used to understand the reporter gene at the transcription factor-level as they relate to the gene POU2F1. Furthermore, this assay endpoint can be referred to as a primary readout, because this assay has produced multiple assay endpoints where this one serves a reporter gene function. To generalize the intended target to other relatable targets, this assay endpoint is annotated to the dna binding intended target family, where the subfamily is POU domain protein.
Human liver HepG2 cells are transiently transfected with multiple reporter transcription units (MRTUs) in 6-well plates using FuGene 6 reagent (Roche; 3 ml FuGene/1 mg DNA). The MRTU constructs are regulated by a cis-regulating element (promoter). […] A major difference between the CIS and TRANS system is that in CIS activities of endogenous TFs are measured, whereas the TRANS assay evaluates changes in activities of exogenous, chimeric NR-Gal4 proteins. […] At the end of 24 hour incubation, total RNA was isolated using TriZol reagent (Invitrogen). The isolated RNA is then reverse-transcribed using oligo(dT) primer and Mo-MLV reverse transcriptase (Invitrogen) with DNAse I (Ambion) treatment for 30 min. The one-tenth of the produced cDNA was amplified by PCR using Taq DNA polymerase (Invitrogen) and two reporter sequence-specific primers. The PCR products were fluorescently labeled by primer extension with 6-arboxyfluorescein (6-FAM) 5'-labeled reporter sequence-specific primer (2 min at 95 C, 20 s at 68 C and 10 min at 72 C) and these products were digested with 5U of HpaI (New England Biolabs) for 2h at 37 C. The fragments were purified using Qiaquick PCR columns (Qiagen), analyzed on an ABI 3130xL genetic analyzer (Applied Biosystems) with peak positions identified by using a set of X-rhodamine (ROX)-labeled MapMarker1000 molecular weight standards (BioVentures). The raw capillary electrophoresis data was processed using Attagraph software (Attagene).
With `CNC(=O)N(C)c1nc2ccccc2s1` the outcome was “inactive”. With `CN(C1CCCCC1)C1CCCCC1` the outcome was “inactive”. For `ClCCN1CCOCC1`, the outcome was “inactive”. For `Cc1cccc(OP(=O)(Oc2cccc(C)c2)Oc2cccc(C)c2)c1`, the outcome was “inactive”. With `ClCc1ccccc1Cl` the AC50 was 74.7 µM (active). In the case of `BrCc1ccc(Br)cc1`, the outcome is reported as “inactive”. In the case of `C#CCOC(=O)/C=C(C)/C=C/CC(C)CCCC(C)C` (stereo not given), the AC50 is reported as 35.7 µM (active). For `COc1ccc([N+](=O)[O-])cc1O`, the outcome was “inactive”. With `Cc1cc(SCc2sc(-c3ccc(C(F)(F)F)c(F)c3)nc2C)ccc1OCC(=O)O` the AC50 was 15.6 µM (active). In the case of `O=S(=O)(C(Cl)(Cl)Cl)C(Cl)(Cl)Cl`, the AC50 is reported as 16.4 µM (active). With `O=NN1CCOCC1` the outcome was “inactive”. For `CNC(=O)O/N=C/C(C)(C)S(C)(=O)=O`, the outcome was “inactive”. For `CCCCCCCCCCCCc1cccc(S(=O)(=O)O)c1`, the outcome was “inactive”. In the case of `CC(C=O)Cc1ccc2c(c1)OCO2` (stereo not given), the outcome is reported as “inactive”. For `CCC[CH2][Sn]([Cl])([Cl])[CH2]CCC`, the AC50 was 0.949 µM (active). With `[Cl][Sn]([c]1ccccc1)([c]1ccccc1)[c]1ccccc1` the AC50 was 0.25 µM (active). With `CC(C)(C)c1ccccc1O` the AC50 was 138 µM (active). For `CCOc1ccc(N)cc1`, the outcome was “inactive”. With `N#CCC#N` the outcome was “inactive”. For `Nc1ccc(Br)cc1`, the outcome was “inactive”. For `CC(C)CP(=S)(S)CC(C)C`, the outcome was “inactive”. For `O=C(Cl)OCCOCCOC(=O)Cl`, the outcome was “inactive”. With `CC(C)(C#N)N=NC(C)(C)C#N` the outcome was “inactive”. In the case of `C=C(C)C(=O)OCC(CC)CCCC` (stereo not given), the outcome is reported as “inactive”. For `Cc1cccc(C)c1NC(=O)CN1CCCC1=O`, the outcome was “inactive”. For `C1CCC(C2CCCCC2)CC1`, the outcome was “inactive”. In the case of `C=CCOC(F)(C(F)(F)F)C(F)(F)F`, the outcome is reported as “inactive”. For `CCOP(=O)(OCC)OC(=CCl)c1ccc(Cl)cc1Cl`, the outcome was “inactive”. With `CCOC(=O)c1ccccc1S(=O)(=O)NC(=O)Nc1nc(Cl)cc(OC)n1` the outcome was “inactive”. With `c1ccc2sc(SNC3CCCCC3)nc2c1` the outcome was “inactive”. In the case of `CC(c1ccccc1)(c1ccc(O)cc1)c1ccc(O)cc1`, the AC50 is reported as 11.1 µM (active). For `CC(=Cc1ccccc1)[N+](=O)[O-]`, the outcome was “inactive”. In the case of `COC(=O)c1cc(Oc2ccc(Cl)cc2Cl)ccc1[N+](=O)[O-]`, the outcome is reported as “inactive”. For `O=S1OC[C@@H]2[C@H](CO1)[C@]1(Cl)C(Cl)=C(Cl)[C@@]2(Cl)C1(Cl)Cl` (stereo not given in full), the AC50 was 100 µM (active). For `COP(=S)(OC)Oc1cc(Cl)c(I)cc1Cl`, the AC50 was 30.7 µM (active). With `CCOC(=O)CC(=O)CCl` the AC50 was 24.3 µM (active). With `CN(C)CCN(C)C` the outcome was “inactive”. For `CC(O)(CS(=O)(=O)c1ccc(F)cc1)C(=O)Nc1ccc(C#N)c(C(F)(F)F)c1` (stereo not given), the AC50 was 58 µM (active). With `Cl[C@H]1OCCO[C@@H]1Cl` the outcome was “inactive”. With `C=CCc1ccccc1O` the outcome was “inactive”.
